In assay [1] the target is Paired box protein Pax-6 (Homo sapiens) (UniProt P26367). Nature of the assay: ATG_Pax6_CIS: Attagene CIS-FACTORIAL HepG2 Assay for human Paired Box 6 (PAX6) (AID 2282956). As to conditions: HepG2 CIS-FACTORIAL PAX6 reporter transcription, RNA readout; actives raise or lower the signal. A digest of the protocol: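 Transient MRTU transfection of HepG2 → compound exposure 24 h → TriZol RNA, oligo(dT) RT → PCR, 6-FAM primer extension, HpaI cut → capillary electrophoresis; activity fitted both directions against DMSO.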
Paired box protein Pax-6 (Homo sapiens), sequence (P26367 whole entry, looked up): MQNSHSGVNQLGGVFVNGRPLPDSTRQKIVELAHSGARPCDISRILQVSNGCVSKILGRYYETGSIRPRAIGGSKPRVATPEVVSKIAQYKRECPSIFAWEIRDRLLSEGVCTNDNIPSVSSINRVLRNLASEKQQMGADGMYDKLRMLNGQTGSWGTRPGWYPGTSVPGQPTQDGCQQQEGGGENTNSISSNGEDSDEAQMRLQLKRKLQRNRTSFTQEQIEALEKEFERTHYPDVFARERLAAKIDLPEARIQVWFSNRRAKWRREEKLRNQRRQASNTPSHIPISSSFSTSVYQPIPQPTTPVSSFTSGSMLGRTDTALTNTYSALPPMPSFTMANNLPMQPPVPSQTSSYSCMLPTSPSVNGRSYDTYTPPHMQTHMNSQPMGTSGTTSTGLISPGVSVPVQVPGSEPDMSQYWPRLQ

Assay [2] can be described thus: ATG_PXRE_CIS: Attagene CIS-FACTORIAL HepG2 Assay for human Pregnane X Receptor Element (PXRE) (AID 2282957). To be noted: HepG2 Attagene CIS-FACTORIAL PXRE reporter, mRNA; actives raise or lower the signal. In a few lines:
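Transfect HepG2 with MRTUs (cis promoter elements); dose chemical, incubate 24 h; isolate RNA, RT with oligo(dT), PCR, 6-FAM label, HpaI cut, CE. Gain/loss fit vs DMSO.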

Assay [3] is described as follows: ATG_PPRE_CIS: Attagene CIS-FACTORIAL HepG2 Assay for human Peroxisome Proliferator-activated Response Element (PPRE) (AID 2282958). To be noted: HepG2 PPRE cis-element reporter, Attagene transcription factor profiling; actives raise or lower the signal. In a few lines: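 DMSO served as negative control and baseline for bidirectional curve fitting. Signal came from PPRE-regulated reporter mRNA in HepG2 cells, measured 24 h post-dosing by RT-PCR, 6-FAM primer extension and capillary electrophoresis.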

Assay [4] can be described thus: ATG_Sox_CIS: Attagene CIS-FACTORIAL HepG2 Assay for human SRY-box transcription factor (SOX) (AID 2282960). As to conditions: HepG2 Attagene cis-factorial SOX reporter, mRNA; actives raise or lower the signal. A digest of the protocol:
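Fluorescence-labelled cDNA fragments from reporter transcripts, sized by CE, give the signal. Cells: HepG2, transiently transfected with cis-regulated reporter units. Exposure 24 h; DMSO negative control; bidirectional curve fitting.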

Assay [5] addresses Transcription factor Sp1 (Homo sapiens) (UniProt P08047). Nature of the assay: ATG_Sp1_CIS: Attagene CIS-FACTORIAL HepG2 Assay for human Specificity Protein 1 (Sp1) (AID 2282961). To be noted: HepG2 Sp1 cis-reporter transcription, actives raise or lower the signal. In a few lines:
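Chemicals are dosed onto HepG2 cells transfected with multiple cis-promoter reporter constructs, and after 24 h reporter RNA is reverse-transcribed, PCR-amplified and resolved by capillary electrophoresis for fluorescence quantitation; activity is scored up or down against DMSO.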

A short description of assay [6]: ATG_SREBP_CIS: Attagene CIS-FACTORIAL HepG2 Assay for human Sterol Regulatory Element Binding (SREBP) (AID 2282962). To be noted: HepG2 Attagene cis-factorial SREBP reporter, mRNA; actives raise or lower the signal. In a few lines: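 Transfected HepG2 (cis-regulated reporter library, endogenous TFs) → compound 24 h → total RNA → oligo(dT) RT → reporter-specific PCR → FAM primer extension, HpaI cut → CE fluorescence. Fit bidirectional vs DMSO.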

In assay [7] the target is Signal transducer and activator of transcription 3 (Homo sapiens) (UniProt P40763). Nature of the assay: ATG_STAT3_CIS: Attagene CIS-FACTORIAL HepG2 Assay for human Signal Transducer and Activator of Transcription 3 (STAT3) (AID 2282963). As to conditions: HepG2, Attagene cis-factorial STAT3 reporter transcription; actives raise or lower the signal. In a few lines: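 Values derive from bidirectional fits relative to DMSO of reporter mRNA levels, measured by RT-PCR with capillary electrophoresis, in HepG2 cells carrying transiently transfected cis-regulated reporter units and exposed 24 h.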
Signal transducer and activator of transcription 3 (Homo sapiens), sequence (P40763 whole entry, looked up): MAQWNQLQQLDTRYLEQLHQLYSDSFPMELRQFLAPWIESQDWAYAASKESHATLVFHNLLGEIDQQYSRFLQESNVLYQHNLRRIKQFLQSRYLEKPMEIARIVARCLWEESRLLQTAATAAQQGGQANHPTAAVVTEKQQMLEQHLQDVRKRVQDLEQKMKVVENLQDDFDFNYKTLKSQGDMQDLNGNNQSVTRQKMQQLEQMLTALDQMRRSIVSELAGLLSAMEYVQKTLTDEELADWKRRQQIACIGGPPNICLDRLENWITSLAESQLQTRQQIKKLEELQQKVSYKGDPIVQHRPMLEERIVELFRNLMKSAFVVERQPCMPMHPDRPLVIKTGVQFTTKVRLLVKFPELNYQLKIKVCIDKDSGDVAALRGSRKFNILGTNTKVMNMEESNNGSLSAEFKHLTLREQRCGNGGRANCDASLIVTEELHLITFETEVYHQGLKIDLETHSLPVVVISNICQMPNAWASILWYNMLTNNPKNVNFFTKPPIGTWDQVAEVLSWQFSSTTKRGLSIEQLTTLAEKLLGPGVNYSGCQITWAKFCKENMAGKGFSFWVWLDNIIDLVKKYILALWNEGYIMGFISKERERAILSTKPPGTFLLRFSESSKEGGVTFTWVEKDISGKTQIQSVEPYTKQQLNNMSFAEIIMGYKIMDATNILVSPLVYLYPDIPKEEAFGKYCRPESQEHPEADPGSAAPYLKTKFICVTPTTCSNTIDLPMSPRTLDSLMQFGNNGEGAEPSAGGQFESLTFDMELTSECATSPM

A short description of assay [8]: ATG_TA_CIS: Attagene CIS-FACTORIAL HepG2 Assay for human TA Basal Promoter (AID 2282964). To be noted: HepG2 Attagene CIS-factorial TA basal promoter reporter; actives raise or lower the signal. A digest of the protocol:
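Read-out: fluorescent reporter-transcript fragments resolved by capillary electrophoresis after RT-PCR and HpaI digestion. Source: HepG2 cells carrying transiently transfected multi-reporter cis constructs, treated 24 h. Endpoint fitted bidirectionally relative to DMSO.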

Assay [9] in a line: ATG_TCF_b_cat_CIS: Attagene CIS-FACTORIAL HepG2 Assay for human T-Cell-Factor with beta-catenin (TCF/b-cat) (AID 2282965). As to conditions: HepG2 TCF/beta-catenin cis-reporter transcription, actives raise or lower the signal. In a few lines:
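HepG2, transient MRTU transfection, cis-element-driven reporters (endogenous TFs). 24 h compound exposure. Readout: reporter mRNA by RT-PCR + 6-FAM primer extension, HpaI digest, capillary electrophoresis. Gain/loss fit vs DMSO baseline.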

Assay [10] is described as follows: ATG_TAL_CIS: Attagene CIS-FACTORIAL HepG2 Assay for human TAL Basal Promoter (AID 2282966).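 Further: background control endpoint measuring basal TAL promoter reporter mRNA not a specific factor.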 As to conditions: HepG2 Attagene cis-factorial TAL promoter reporter; actives raise or lower the signal. In a few lines:
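Fluorescence of labelled reporter cDNA fragments, resolved by capillary electrophoresis, gave the readout. Human HepG2 liver cells carried transiently transfected cis-element reporter units and were treated for 24 hours; activity was fitted bidirectionally against DMSO.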

Assay [11] can be described thus: ATG_TGFb_CIS: Attagene CIS-FACTORIAL HepG2 Assay for human Transforming Growth Factor (TGF) (AID 2282967). As to conditions: HepG2 Attagene CIS TGFb reporter, mRNA transcription; actives raise or lower the signal. A digest of the protocol:
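Transient MRTU transfection of HepG2 (FuGene 6). Dose 24 h. TriZol RNA, oligo(dT) RT, PCR, 6-FAM primer extension, HpaI cut, CE. Bidirectional fit, DMSO = baseline.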

Assay [12] can be described thus: ATG_VDRE_CIS: Attagene CIS-FACTORIAL HepG2 Assay for human Vitamin D Receptor Element (VDRE) (AID 2282968). To be noted: HepG2 VDRE cis-reporter transcription, actives raise or lower the signal. In a few lines: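 Cell-based multiplexed reporter format in human liver HepG2 cells, 24 h post-dose. Fluorescence from capillary electrophoresis of reporter cDNA gives the signal, with DMSO as negative control and baseline.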

Assay [13] has as its target Estrogen receptor (Homo sapiens) (UniProt P03372). Nature of the assay: ATG_ERa_TRANS: Attagene TRANS-FACTORIAL HepG2 Assay for human Estrogen Receptor alpha (ERa) (AID 2282970; active means hit-call score of the fitted dose curve at least 0.9, where 1 is the maximum). As to conditions: HepG2 Attagene TRANS ERa GAL4 reporter, mRNA. In a few lines: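 Human liver HepG2, transient transfection of multiple GAL4-UAS reporter units; TRANS format (exogenous NR-Gal4 chimera). 24 h dosing. Readout: reporter mRNA, RT-PCR, 6-FAM primer extension, HpaI digest, capillary electrophoresis. Positive direction vs DMSO.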

Assay [14] has as its target X-box-binding protein 1 (Homo sapiens) (UniProt P17861). Kind of assay: ATG_Xbp1_CIS: Attagene CIS-FACTORIAL HepG2 Assay for human X-box Binding Protein 1 (XBP1) (AID 2282972). As to conditions: HepG2 XBP1 cis-element reporter, Attagene multiplex; actives raise or lower the signal. In a few lines:
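HepG2, transient MRTU transfection (cis-promoter driven), 24 h compound exposure. Total RNA → oligo(dT) RT → PCR → 6-FAM labeling → HpaI cut → CE. Bidirectional fit vs DMSO.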

A short description of assay [15]: ATG_M_19_TRANS: Attagene TRANS-FACTORIAL HepG2 Assay for M19 Transcription Factor (Internal Marker) (AID 2282974; active means hit-call score of the fitted dose curve at least 0.9, where 1 is the maximum). To be noted: HepG2 Attagene TRANS-FACTORIAL M19 internal marker reporter. A digest of the protocol: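 Multiplexed TRANS format: HepG2 liver cells bearing transient GAL4-UAS reporter units, chemical treatment 24 h, reporter transcripts quantified by RT-PCR plus capillary electrophoresis. DMSO defines baseline.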

A short description of assay [16]: ATG_GAL4_TRANS: Attagene TRANS-FACTORIAL HepG2 Assay for GAL4 (Internal Marker) (AID 2282976; active means hit-call score of the fitted dose curve at least 0.9, where 1 is the maximum). To be noted: HepG2 Attagene TRANS GAL4 internal marker reporter. A digest of the protocol: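 First, HepG2 cells were transfected with reporter units under GAL4-UAS control. Next, they were treated with chemical for 24 h. Finally, RNA was reverse-transcribed, PCR-amplified, FAM-labelled and resolved by capillary electrophoresis, with induction scored against DMSO.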

Assay [17] addresses Nuclear receptor subfamily 1 group I member 3 (Homo sapiens) (UniProt Q14994). Nature of the assay: ATG_CAR_TRANS: Attagene TRANS-FACTORIAL HepG2 Assay for human Constitutive Androstane Receptor (CAR) (AID 2282969; active means hit-call score of the fitted dose curve at least 0.9, where 1 is the maximum;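 further: activators raise reporter mRNA above DMSO so AC50 marks induction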). As to conditions: HepG2 Attagene TRANS-FACTORIAL CAR reporter. A digest of the protocol: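 HepG2 cells transiently transfected with GAL4-UAS reporter units; TRANS format reads activity of exogenous chimeric NR-Gal4 protein. After 24 h dosing, reporter mRNA quantified by RT-PCR, 6-FAM labelling and capillary electrophoresis; gain of signal fitted against DMSO.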

Assay [18] is described as follows: ATG_RORE_CIS: Attagene CIS-FACTORIAL HepG2 Assay for human RAR-related Orphan Receptor Element (RORE) (AID 2282959). To be noted: HepG2 Attagene cis-factorial RORE reporter, mRNA; actives raise or lower the signal. In a few lines: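 Transfect HepG2 with MRTUs; treat 24 h; extract RNA; RT with oligo(dT); PCR with reporter-specific primers; 6-FAM primer extension; HpaI digest 2 h at 37 C; capillary electrophoresis. Fit vs DMSO, bidirectional.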

Assay [19] addresses Steroid hormone receptor ERR1 (Homo sapiens) (UniProt P11474). Nature of the assay: ATG_ERRa_TRANS: Attagene TRANS-FACTORIAL HepG2 Assay for human Estrogen-Related Receptor alpha (ERRa) (AID 2282971; active means hit-call score of the fitted dose curve at least 0.9, where 1 is the maximum). To be noted: HepG2 Attagene TRANS reporter, ERRa transactivation. In a few lines:
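Reporter transcript induction was quantified by RT-PCR and capillary electrophoresis of FAM-labelled, HpaI-cut products after 24 h treatment of HepG2 cells carrying transiently transfected GAL4-UAS reporter units and an exogenous ERRa-Gal4 fusion; activity scored as increase over DMSO.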

Inconclusive results are not listed. Activity calls are given as the source filed them. How the source made its calls, unless noted: active means hit-call score of the fitted dose curve at least 0.9, where 1 is the maximum; inactive means score below 0.9.

X-box-binding protein 1 (Homo sapiens), sequence (P17861 whole entry, looked up): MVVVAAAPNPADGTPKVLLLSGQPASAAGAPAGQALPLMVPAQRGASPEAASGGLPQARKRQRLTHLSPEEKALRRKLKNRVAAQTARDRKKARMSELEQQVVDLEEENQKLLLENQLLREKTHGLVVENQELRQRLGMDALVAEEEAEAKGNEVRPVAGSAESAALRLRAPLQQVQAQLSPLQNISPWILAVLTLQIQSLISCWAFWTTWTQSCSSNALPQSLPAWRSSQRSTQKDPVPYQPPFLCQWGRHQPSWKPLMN
Transcription factor Sp1 (Homo sapiens), sequence (P08047 whole entry, looked up): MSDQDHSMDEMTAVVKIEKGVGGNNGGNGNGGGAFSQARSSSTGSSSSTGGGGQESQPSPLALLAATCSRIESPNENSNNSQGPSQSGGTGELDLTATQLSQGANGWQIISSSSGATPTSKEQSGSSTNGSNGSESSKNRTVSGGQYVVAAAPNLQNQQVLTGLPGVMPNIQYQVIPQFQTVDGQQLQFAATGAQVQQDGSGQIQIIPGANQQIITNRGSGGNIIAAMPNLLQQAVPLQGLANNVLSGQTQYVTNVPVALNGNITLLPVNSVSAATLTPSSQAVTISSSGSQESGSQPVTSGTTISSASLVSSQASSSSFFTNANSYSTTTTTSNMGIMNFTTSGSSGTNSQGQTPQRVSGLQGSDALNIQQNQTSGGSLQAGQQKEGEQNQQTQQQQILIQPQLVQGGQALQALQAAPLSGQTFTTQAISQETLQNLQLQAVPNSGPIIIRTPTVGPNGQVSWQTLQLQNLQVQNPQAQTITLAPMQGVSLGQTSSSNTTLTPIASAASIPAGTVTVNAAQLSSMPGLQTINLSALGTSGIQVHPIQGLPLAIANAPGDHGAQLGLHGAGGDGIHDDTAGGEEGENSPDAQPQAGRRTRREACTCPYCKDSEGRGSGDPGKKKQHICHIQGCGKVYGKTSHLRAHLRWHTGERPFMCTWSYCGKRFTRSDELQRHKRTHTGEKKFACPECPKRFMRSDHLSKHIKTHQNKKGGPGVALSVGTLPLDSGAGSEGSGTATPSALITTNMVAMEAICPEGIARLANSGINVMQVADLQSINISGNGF
Estrogen receptor (Homo sapiens), sequence (P03372 whole entry, looked up, the tested form may be a part): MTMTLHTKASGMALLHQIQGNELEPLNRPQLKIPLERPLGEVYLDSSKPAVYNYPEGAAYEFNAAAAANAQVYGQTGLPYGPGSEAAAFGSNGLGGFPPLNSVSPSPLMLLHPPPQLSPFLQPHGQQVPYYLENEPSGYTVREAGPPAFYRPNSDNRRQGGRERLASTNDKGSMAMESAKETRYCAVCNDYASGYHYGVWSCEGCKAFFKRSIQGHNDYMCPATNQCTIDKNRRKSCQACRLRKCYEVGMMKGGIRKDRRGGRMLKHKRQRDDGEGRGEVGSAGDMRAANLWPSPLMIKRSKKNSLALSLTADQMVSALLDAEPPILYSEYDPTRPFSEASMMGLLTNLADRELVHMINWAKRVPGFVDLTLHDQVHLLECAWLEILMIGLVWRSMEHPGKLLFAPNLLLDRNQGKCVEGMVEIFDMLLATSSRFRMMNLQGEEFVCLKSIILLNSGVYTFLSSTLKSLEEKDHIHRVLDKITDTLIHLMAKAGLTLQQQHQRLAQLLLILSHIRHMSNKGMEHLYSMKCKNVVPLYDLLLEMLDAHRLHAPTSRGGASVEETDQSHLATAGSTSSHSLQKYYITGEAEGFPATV
Steroid hormone receptor ERR1 (Homo sapiens), sequence (P11474 whole entry, looked up, the tested form may be a part): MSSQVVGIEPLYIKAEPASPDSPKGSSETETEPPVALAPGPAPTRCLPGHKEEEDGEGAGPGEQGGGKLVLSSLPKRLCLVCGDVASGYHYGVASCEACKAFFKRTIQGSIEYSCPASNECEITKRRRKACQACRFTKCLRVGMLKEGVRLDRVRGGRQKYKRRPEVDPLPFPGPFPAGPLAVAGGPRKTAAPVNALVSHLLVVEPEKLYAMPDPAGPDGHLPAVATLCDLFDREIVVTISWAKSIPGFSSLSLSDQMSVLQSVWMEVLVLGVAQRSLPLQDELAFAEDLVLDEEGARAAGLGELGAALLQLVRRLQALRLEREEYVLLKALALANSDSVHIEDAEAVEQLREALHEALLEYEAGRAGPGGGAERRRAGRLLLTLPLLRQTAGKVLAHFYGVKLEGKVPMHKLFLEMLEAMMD
Nuclear receptor subfamily 1 group I member 3 (Homo sapiens), sequence (Q14994 whole entry, looked up, the tested form may be a part): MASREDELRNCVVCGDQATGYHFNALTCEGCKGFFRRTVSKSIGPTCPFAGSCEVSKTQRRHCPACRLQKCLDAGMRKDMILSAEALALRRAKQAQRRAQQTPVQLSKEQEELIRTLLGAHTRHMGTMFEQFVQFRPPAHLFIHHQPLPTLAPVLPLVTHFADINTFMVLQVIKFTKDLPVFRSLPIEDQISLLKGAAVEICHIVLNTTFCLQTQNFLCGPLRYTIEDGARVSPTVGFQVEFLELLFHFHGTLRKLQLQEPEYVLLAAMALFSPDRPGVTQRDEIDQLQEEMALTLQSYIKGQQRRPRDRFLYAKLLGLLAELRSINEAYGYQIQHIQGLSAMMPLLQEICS

As for `Cc1ccc2oc(=O)ccc2c1`, the outcome in [1], in [2], in assay [3], in assay [4], in assay [5] and in [6] was inactive. Besides, the outcome in assay [7], in assay [8], in [9], in [10], in assay [11] and in assay [12] was inactive. The call in [13], in [14], in [15] and in assay [16] was inactive.
For the compound `O=c1cc(-c2ccccc2)oc2ccccc12`, the AC50 – broadly, the concentration at which the activity in the assay is half-maximal – in [1] was 99.5 µM (active); in [2] it was 4.25 µM (active); in [3] it was 4.81 µM (active); in [8], 99.5 µM (active); in [9], 25.2 µM (active); in [12] it was 30.5 µM (active). The AC50 in assay [13] was 4.97 µM (active); in assay [14], 82.8 µM (active). For the same compound, the call in assay [4], in [5], in assay [6], in assay [7], in assay [10] and in [11] was inactive. In addition, the outcome in assay [17] and in assay [15] was inactive.
Regarding `O=[N+]([O-])C1(Br)COCOC1`, the result in [1], in assay [2], in assay [18], in assay [6], in assay [7] and in assay [8] was inactive. Further, the compound was called inactive in assay [10], in [11], in assay [12], in assay [13], in assay [19] and in assay [15]. In addition, the outcome in assay [16] was inactive. For the same compound, the AC50 in assay [4] is 51.9 µM (active); in assay [5], 50.2 µM (active); in assay [9], 55.7 µM (active); in assay [14] it was 53.1 µM (active).
In the case of `CC/C=C\CCOC(=O)CCCCC`, the result in assay [1], in assay [2], in [3], in [4], in [5] and in assay [6] was inactive. Moreover, the compound was called inactive in assay [7], in assay [8], in assay [9], in [10], in assay [11] and in assay [13]. Besides, the call in assay [19], in assay [14], in assay [15] and in [16] was inactive.

These data come from PubChem BioAssay (EPA / NIEHS).
